PubChem BioAssay
Potency and affinity values are given separately. Results filed as inconclusive are left out. The source made the active and inactive calls.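 The calls were made as follows, unless noted: active = a fitted half-maximal concentration no higher than twice the top valid tested dose, with signal falling as cells die; inconclusive = flat curve between -70% and -30%, or poor fit; inactive = the rest, including signal rising instead of falling.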

What was measured:
[1] = fungal growth arrest, C. neoformans – Alamar Blue, cherry-picks, dose response (AID 686998;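 active = falling signal with fitted half-maximal potency no higher than twice the top valid tested dose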)
[2] = C. neoformans lysis by adenylate kinase leakage – AK release luminescence, cherry-picks, dose response (AID 687000;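 active = fitted dose curve reaches 40% lysis signal rise at or below the highest valid concentration tested for that sample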;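 also: luminescent detection of adenylate kinase leaking from lysed yeast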)
[3] = viability loss in HepG2 hepatoma cells – cell-based, cherry-picks, set 2, cytotoxicity control, dose response (AID 687002;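 active = a dose-response fit showing signal loss, with half-maximal concentration no higher than twice the top tested dose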)
[4] = viability loss in HeLa cells – cell-based, ATP luminescence, cherry-pick samples, cytotoxicity control, dose response (AID 687004)

Measured: outcome

COc1cccc(S(=O)(=O)Nc2ccc3c(c2)[C@H]2C[C@H](CC(=O)NCc4ccccc4F)O[C@@H](CO)[C@H]2O3)c1
inactive: all assays above

Cc1ccc(S(=O)(=O)N[C@@H]2CC[C@H](CCNC(=O)C3CCCC3)O[C@@H]2CO)cc1
inactive: all assays above

CC(C)NC(=O)Nc1ccc2c(c1)CC(=O)N([C@@H](C)CO)C[C@@H](C)[C@@H](CN(C)S(=O)(=O)c1ccc(Cl)cc1)O2
inactive: all assays above

C[C@H](CO)N1C[C@H](C)[C@H](CN(C)Cc2ccncc2)Oc2ccc(NC(=O)CCC(F)(F)F)cc2C1=O
inactive: all assays above

COc1ccccc1-c1cnc2c(c1)C(=O)N([C@@H](C)CO)C[C@@H](C)[C@H](CN(C)C(=O)c1cccnc1)O2
inactive: all assays above

CC(C)NC(=O)NCC[C@H]1CC[C@H](NC(=O)CN(C)C)[C@H](CO)O1
inactive: all assays above

CCC(=O)N1CCN(c2ccccc2NC(=S)NC(=O)c2cccc([N+](=O)[O-])c2)CC1
inactive: all assays above

CCC(=O)N1[C@H](C(=O)Nc2ccccc2)[C@@H](CO)[C@@H]2Cn3c(ccc(-c4ccncc4)c3=O)[C@@H]21
inactive: all assays above

CCC(=O)N1[C@H](CO)[C@H](c2ccccc2)[C@@H]1CN(CC)C(=O)c1cccc(F)c1
inactive: all assays above

CC(C)(C)C(=O)N1CCCC1C(=O)Nc1ccccc1 (centres undefined)
inactive: all assays above

O=C(C[C@H]1CC[C@H]2[C@@H](COC[C@@H](O)CN2C(=O)Nc2ccc(Cl)cc2)O1)N1CCCCC1
inactive: all assays above

COc1cccc(S(=O)(=O)Nc2ccc3c(c2)[C@@H]2C[C@H](CC(=O)NC4CCCCC4)O[C@H](CO)[C@@H]2O3)c1
inactive: all assays above

CO[C@H](CN(C)Cc1cc(F)ccc1F)[C@@H](C)CN([C@@H](C)CO)S(=O)(=O)c1ccc(F)cc1
inactive: all assays above

C[C@H]1CN([C@@H](C)CO)C(=O)c2cc(NS(=O)(=O)c3ccc(F)cc3)ccc2O[C@@H]1CN(C)S(=O)(=O)c1ccccc1
inactive: all assays above

C[C@@H]1CN([C@H](C)CO)C(=O)c2cc(NS(=O)(=O)c3ccccc3)ccc2O[C@H]1CN(C)C(=O)NC1CCCCC1
inactive: all assays above

CCCNC(=O)N(C)C[C@@H]1Oc2ncc(C#CCc3ccccc3)cc2C(=O)N([C@@H](C)CO)C[C@@H]1C
inactive: all assays above

C[C@H]1CN([C@@H](C)CO)S(=O)(=O)c2ccc(Br)cc2O[C@@H]1CN(C)S(=O)(=O)c1ccccc1F
inactive: all assays above

CO[C@H]1CN(C)C(=O)c2cc(NC(=O)Nc3cccc(F)c3)ccc2OC[C@H](C)N(C)C[C@H]1C
inactive: all assays above

C[C@@H]1CN([C@@H](C)CO)C(=O)c2cc(NC(=O)Nc3ccc(F)cc3)ccc2O[C@@H](C)CCCCO[C@H]1CN(C)S(=O)(=O)c1ccccc1
inactive: all assays above

Cc1ccc(C)c(NC(=O)C2CCCN2C(=O)NC2CCCCC2)c1 (centres undefined)
inactive: all assays above

CC(C)NC(=O)N(C)C[C@@H]1OCCCC[C@@H](C)Oc2ccc(NC(=O)c3ccccc3)cc2C(=O)N([C@H](C)CO)C[C@@H]1C
inactive: all assays above

C[C@@H](NC(=O)C[C@H]1CC[C@@H](NC(=O)Cc2ccccn2)[C@@H](CO)O1)c1ccccc1
inactive: all assays above

CO[C@@H]1CC[C@@H]2CCOc3c(C#N)cccc3C(=O)N(C)C[C@H](c3ccccc3)CC(=O)N(C)C[C@@H]1O2
inactive: all assays above

COc1ccccc1NC(=O)N[C@@H]1CC[C@@H](CCn2cc(C3(O)CCCC3)nn2)O[C@H]1CO
inactive: all assays above

O=C(Cc1cccs1)N1CCN(c2ccc([N+](=O)[O-])cc2)CC1
inactive: all assays above

C[C@H]1CN([C@@H](C)CO)C(=O)c2cc(-c3cncnc3)cnc2O[C@H]1CN(C)C(=O)c1ccccc1F
inactive: all assays above

Cc1cccc(C)c1NC(=O)C(CCc1ccccc1)N1CCN(C)CC1 (centres undefined)
inactive: all assays above

C/C=C/c1ccc([C@@H]2[C@@H](CNC(=O)C3CC3)N(C(=O)CC)[C@H]2CO)cc1
inactive: all assays above

O=C(CSc1ncnc2c1cnn2-c1ccc(F)cc1)NC1CCCC1
inactive: all assays above

C/C=C/c1ccc2c(c1)O[C@H](CN(C)S(=O)(=O)c1ccccc1)[C@H](C)CN([C@@H](C)CO)S2(=O)=O
inactive: all assays above

O=C1CCC(C(=O)Nc2ccccc2)N1 (centres undefined)
inactive: all assays above

CCC(=O)N[C@H]1C=C[C@@H](CC(=O)OC)O[C@@H]1CO
inactive: all assays above

C[C@H]1CCCCO[C@@H](CN(C)C(=O)c2ccccc2)[C@@H](C)CN([C@@H](C)CO)C(=O)c2cc(NC(=O)c3ccncc3)ccc2O1
inactive: all assays above

C[C@@H]1CN([C@H](C)CO)C(=O)c2cc(NC(=O)Nc3cccc4ccccc34)ccc2O[C@H]1CN(C)C(=O)Nc1ccc(C(F)(F)F)cc1
inactive: all assays above

Cc1cc(C(=O)NC(=S)Nc2ccccc2N2CCCC2)ccc1[N+](=O)[O-]
inactive: all assays above

CCC(=O)N1[C@H](CO)[C@H](c2ccccc2)[C@H]1CN(CC)C(=O)c1cccc(F)c1
inactive: all assays above

CCS(=O)(=O)N1CCCCN2[C@H](C1)[C@@H](c1ccc(-c3ccc(C#N)cc3)cc1)[C@@H]2CO
inactive: all assays above

O=C(Cc1ccccc1)N[C@H]1C=C[C@@H](CC(=O)N2CCOCC2)O[C@H]1CO
inactive: all assays above

COc1ccc(CNC(=O)COc2ccc(OC)cc2)cc1
inactive: all assays above

C[C@H]1CN([C@@H](C)CO)C(=O)Cc2cc(NC(=O)Nc3cccc4ccccc34)ccc2O[C@H]1CN(C)S(=O)(=O)c1cccs1
inactive: all assays above

C[C@H](CO)N1C[C@H](C)[C@H](CN(C)C(=O)Nc2cccc3ccccc23)Oc2ccc(NC(=O)Nc3ccccc3)cc2C1=O
inactive: all assays above

C[C@@H]1CN([C@H](C)CO)C(=O)c2cc(NS(=O)(=O)c3cn(C)cn3)ccc2O[C@H]1CN(C)C(=O)Nc1cccc2ccccc12
inactive: all assays above

C[C@@H]1CN([C@@H](C)CO)S(=O)(=O)c2ccc(C#C[C@@H](C)O)cc2O[C@@H]1CN(C)C(=O)C1CCCCC1
inactive: all assays above

CC(C)NC(=O)Nc1ccc2c(c1)CC(=O)N([C@@H](C)CO)C[C@H](C)[C@H](CN(C)Cc1ccc3c(c1)OCO3)O2
inactive: all assays above

C[C@@H]1CN([C@@H](C)CO)C(=O)c2cc(C3=CCCCC3)cnc2O[C@H]1CN(C)C(=O)Cc1cccnc1
inactive: all assays above

Cc1cc(C)c(NC(=O)C2CCC(=O)N2)c(C)c1 (centres undefined)
inactive: all assays above

Cc1noc(C)c1S(=O)(=O)N(C)C[C@@H]1OCCCC[C@@H](C)Oc2ccc(NC(=O)CCCCCC(=O)Nc3ccccc3N)cc2C(=O)N([C@H](C)CO)C[C@@H]1C
inactive: all assays above

CCCN(C)C[C@@H]1OCCCC[C@H](C)Oc2ccc(NS(=O)(=O)c3ccc(C)cc3)cc2C(=O)N([C@H](C)CO)C[C@@H]1C
inactive: all assays above

COc1cccc(S(=O)(=O)N2C[C@@H](O)COC[C@H]3O[C@H](CC(=O)N4CCN(C)CC4)CC[C@@H]32)c1
inactive: all assays above

CCC(C(=O)Nc1c(C)cc(C)cc1C)N1CCCCCC1 (centres undefined)
inactive: all assays above

COc1ccccc1NC(=O)N[C@@H]1CC[C@H](CCn2cc(-c3ccccc3OC)nn2)O[C@H]1CO
inactive: all assays above

CCCNC(=O)C[C@@H]1CC[C@H]2[C@@H](COC[C@H](O)CN2Cc2ccccc2F)O1
inactive: all assays above

O=C(C[C@H]1C=C[C@H](NC(=O)C2CCC2)[C@@H](CO)O1)NC1CCC1
inactive: all assays above

CC(=O)NC[C@H]1[C@@H](c2ccc(C3=CCCC3)cc2)[C@@H](CO)N1C(=O)NC(C)C
inactive: all assays above

CC=Cc1ccc2n(c1=O)C[C@H]1[C@H](CO)[C@@H](C(=O)N3CCOCC3)N(CC3CC3)[C@@H]21 (mixture of isomers)
inactive: all assays above

Cc1ccc(S(=O)(=O)N(CC(=O)NCCSC2CCCCC2)c2ccccc2F)cc1
inactive: all assays above
